Most compounds without a hit are left out; they make up all but 21% or so of the library.
NS1 inh: blocks influenza NS1 protein function; 0.4% of 270,000 active; AID 2326; Potency, µM (titrated, usually from 46.1 µM); calls by dose curve; also: actives are rising curves; nearly all actives have a fitted effect of over 50% in size
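Compounds were scored for reversing the slow growth caused by influenza A NS1 in S. cerevisiae, measured by optical density at 600 nm. Assay medium contained 2% galactose at pH 6.0; NS1-free yeast of the same strain were the positive control.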
Pf growth 48h: P. falciparum growth inhibition at 48 hours (one generation); P. falciparum luciferase growth in erythrocytes, 48 h; Potency, µM (titrated, usually from 28.7 µM), hits mostly inhibitors; 5.9% of 310,000 active; AID 504832
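Luminescence readout; reporter = integrated firefly luciferase in P. falciparum. RBC culture at 2% hematocrit, 0.1% parasitemia final, 37 C/5% CO2; decreased signal taken as growth inhibition.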
Shiga toxin inh: Shiga toxin inhibition; Vero cells, Shiga toxin protein synthesis inhibition reporter; inhibition, % at 38.7 µM; 9.2% of 290,000 active; in the data active = inhibition mostly above about 28%, no sharp cut-off; inactive = mostly below about 43%
CHX counter: affects cycloheximide protein synthesis inhibition readout, counter-screen. cell reporter, cycloheximide protein synthesis inhibition counterscreen. max response, %. 12% of 300,000 active; in the data active = max response mostly above about 13%, no sharp cut-off; inactive = mostly below about 14%; also: read at 38.3 µM for the half of the compounds with a filed dose
Pf growth 96h: P. falciparum growth inhibition at 96 hour, primary screen for plastid delayed-death inhibitors; P. falciparum luciferase reporter growth, 96 h; Potency, µM (series often up to 28.7 µM), most hits filed as inhibitors; 6.9% of 320,000 active; AID 504834
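Two parasite generations (96 h, 37 C, 5% CO2) of compound exposure in infected erythrocytes (0.05% parasitemia, 2% hematocrit). Luciferase-reporter P. falciparum; decreased luminescence indicates inhibited growth, aimed at apicoplast-acting delayed death.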
Each line names hits and unclear results; the compound was inactive in the other large screens; ! = not confirmed by another sample. Unless noted, calls follow the shape of the dose curve; as a rule, active = well fitted inhibition curve with a large enough effect; inconclusive = small, poorly fitted or top-dose-only effect, or another doubt; inactive = no such curve, though single readings can be large or run the other way.

COc1ccc(Cl)cc1NC(=O)c1cc(-c2ccc(C)cc2O)n[nH]1	Pf growth 48h inconclusive
O=C(NC1CCCCC1)C(c1ccccc1)N1CCOCC1 (stereo unspecified)	none
COC(=O)Nc1ccc(S(=O)(=O)N2CCCc3ccccc32)cc1	Pf growth 48h inconclusive, Shiga toxin inh 41, CHX counter 18
O=C(Nc1ccc(S(=O)(=O)NCC2CCCO2)cc1)c1cccc(F)c1 (stereo unspecified)	none
Cn1c(SCC(=O)N2CCN(Cc3ccccc3)CC2)nnc1-c1ccncc1	Pf growth 96h 2.94µM
Cc1cc(C)nc(/N=C(/NC(=O)c2ccccc2)Nc2ccccc2)n1	none (no result: Pf growth 96h)
Cc1ccc2nc(-c3sc4nc(C)ccc4c3N)[nH]c2c1	Pf growth 48h inconclusive, Shiga toxin inh 43.6, CHX counter 32.9
Cc1nc(N2CCCCC2)c2c(C)c(C(=O)Nc3ccccc3C(F)(F)F)sc2n1	Pf growth 48h 9.3µM, Pf growth 96h inconclusive (no result: NS1 inh)
CCCN(CCC)S(=O)(=O)c1cccc(C(=O)Nc2ccc3c(c2)OCO3)c1	Pf growth 96h inconclusive (no result: Pf growth 48h)
COc1cc(OC)c(OC)cc1/C=N/NC(=O)CCc1c(C)n[nH]c1C	none
COC(=O)c1ccc(-c2noc(CN(C)CCC3CCCCO3)n2)cc1 (stereo unspecified)	CHX counter 16.1, Pf growth 96h inconclusive
CCOc1ccc2nc(-c3ccc(OC)c(OC)c3)cc(C(=O)O)c2c1	none
COc1ccc(OC)c(NC(=O)c2cc(-c3cc(C)c(C)cc3O)n[nH]2)c1	Pf growth 48h 2.62µM, Pf growth 96h 1.85µM
Cc1cc(C(=O)Nc2ccccc2)oc(=O)c1	Shiga toxin inh 45, CHX counter 48
S=C(Nc1ccc2c(c1)OCCO2)Nc1ccccc1Cl	Shiga toxin inh 48, CHX counter 33
Cc1cc(NC(=O)COC(=O)C2CC(=O)N(c3cccc(C)c3C)C2)no1 (stereo unspecified)	NS1 inh inconclusive
Cc1ccc(Cl)cc1N1CCN(c2cccc[n+]2C)CC1	Pf growth 48h 4.1µM, Pf growth 96h 0.74µM
CCCCN(C)C(=O)c1cc2cc3ccc(OC)cc3nc2s1	Shiga toxin inh 57, CHX counter 25
O=C(NCCc1ccccc1)C1(S(=O)(=O)c2ccc(Cl)cc2)CC1	none
Cc1nc2ccc(NC(=O)c3ccc4ccccc4n3)cc2s1	Shiga toxin inh 101.6, CHX counter 27.5 (no result: NS1 inh)
Cc1sc2nc(CN3CCCCC3)nc(Cl)c2c1C	CHX counter 15, Pf growth 96h inconclusive
CCOc1cc(OCC)cc(C(=O)O)c1	Pf growth 48h inconclusive
O=C(CNC(=O)c1ccc(Cl)cc1Cl)NCCCn1ccnc1	none (no result: Pf growth 48h)
O=C(CCc1ccccc1)Nc1cc2c(cc1Cl)OCCO2	Shiga toxin inh 80, CHX counter 47
CCCC(=O)N/C(N)=N/c1nc(C)c2ccccc2n1	Pf growth 48h inconclusive, CHX counter 17, Pf growth 96h 1.9µM
Cn1c(=O)c2cnc(-c3ccc(C(F)(F)F)cc3)nc2n(C)c1=O	none
O=C(CCC(=O)OCC(F)(F)C(F)F)Nc1ccccc1F	Pf growth 96h inconclusive (no result: NS1 inh)
COc1ccc(N2Cc3ccc(C(=O)N/N=C\c4ccc(O)cc4O)cc3C2)cc1	Pf growth 96h inconclusive
N#Cc1ccccc1NC(=O)CSC1=Nc2ccccc2C2CC=NN12 (stereo unspecified)	none
O=C(CSc1ccc(F)cc1)Nc1ccc(N2CCOCC2)cc1	CHX counter 27
CN(C)S(=O)(=O)c1ccc(-c2csnn2)s1	none (no result: Pf growth 48h)
c1cnc(Oc2ccc3oc4ccccc4c3c2)nc1	Shiga toxin inh 56, CHX counter 44
CCOc1ccc(OCc2cccc(C(=O)O)c2)cc1	CHX counter 17.7 (no result: Pf growth 96h)
NC(=O)[C@@H]1CCCN1Cc1nc(-c2ccc(C(F)(F)F)cc2)no1	CHX counter 16.1, Pf growth 96h inconclusive
CCOc1ccc(-c2cc(C(=O)N3CCN(C)CC3)c3ccccc3n2)cc1	Shiga toxin inh 50, CHX counter 38 (no result: Pf growth 96h)
C/C(=C\c1ccccc1)C(=O)NCc1ccco1	Shiga toxin inh 65.8, CHX counter 35.6, Pf growth 96h inconclusive (no result: NS1 inh)
CCN1CCN(c2cc(C)c3cc(NC(=O)c4cccs4)ccc3n2)CC1	Pf growth 48h 2.08µM, CHX counter 20.9, Pf growth 96h inconclusive
Cc1cccc(C(=O)Nc2sc3c(c2C(=O)O)CCCC3)c1	Shiga toxin inh 93, CHX counter 47
CN(C)c1ccc(/C=N/NC(=O)c2cccc(C(=O)N/N=C/c3ccc(N(C)C)cc3)n2)cc1	Pf growth 96h inconclusive
CCOC(=O)c1sc(=NC(=O)c2c(F)cccc2F)n(C)c1C	Shiga toxin inh 81, CHX counter 39
O=C(CCSCc1ccccc1)Nc1ccc2c(c1)OCCO2	Shiga toxin inh 48, CHX counter 59
O=C(O)c1ccc(N=Cc2c(O)ccc3ccccc23)cc1	Pf growth 96h inconclusive (no result: Shiga toxin inh)
Cc1cc2c(cc1C)NC(CC(=O)NCc1ccccc1)C(=O)N2 (stereo unspecified)	Pf growth 48h inconclusive, Shiga toxin inh 60.9, CHX counter 25.7
Cc1nn(-c2ccccc2)c(Cl)c1C(=O)NCC(C)C	none (no result: Pf growth 96h)
CC(C)C[C@H](NC(=O)[C@H](C)NC(=O)CNC(=O)[C@H](CCCCN)NC(=O)[C@H](CCCN=C(N)N)NC(=O)[C@H](C)NC(=O)[C@H](Cc1ccccc1)NC(=O)[C@@H](N)CCCN=C(N)N)C(=O)N[C@@H](CCCN=C(N)N)C(=O)N[C@@H](CCC(N)=O)C(=O)N[C@@H](CCCCN)C(=O)N[C@@H](CC(N)=O)C(=O)N[C@H](C(N)=O)C(C)C	none (no result: NS1 inh, Pf growth 48h, Pf growth 96h)
Cc1ccc(C(C(=O)NC2CCCCC2)N2CCOCC2)cc1 (stereo unspecified)	Pf growth 96h 10.4µM
COc1cccc(-c2cc(=O)c3cc(NC(=O)c4ccc(Cl)cc4)ccc3[nH]2)c1	none
O=C(Nc1ccncc1)c1cncc(Br)c1	none (no result: Pf growth 96h)
CC(C(=O)NCc1cccnc1)N1C(=O)c2ccccc2C1=O (stereo unspecified)	none (no result: Pf growth 96h)
COc1cnc(SC)nc1Nc1ccc(C#N)cc1	Pf growth 48h inconclusive
O=C(NCCc1cnccn1)C1CCC(=O)N(Cc2ccc(Cl)cc2)C1 (stereo unspecified)	none
COC1=C(Nc2ccc(O)cc2)C(=O)c2ccccc2C1=O	Pf growth 48h inconclusive, Shiga toxin inh 77.2, CHX counter 28.1, Pf growth 96h 11.7µM
O=C(Nc1ccc(-c2csc(Nc3ccc(Cl)cc3)n2)cc1)c1cc([N+](=O)[O-])cc(C(F)(F)F)c1	Pf growth 48h inconclusive, Pf growth 96h inconclusive
Cc1ccc(NC(=O)NCCCN2CCCC2=O)cc1C	none
CCc1cc2c(=O)c(-c3cscn3)coc2cc1O	Shiga toxin inh 67, CHX counter 31 (no result: Pf growth 96h)
O=C(CCc1ccc(S(=O)(=O)N2CCOCC2)cc1)Nc1nc(COc2ccccc2)cs1	Pf growth 48h 12µM (no result: Pf growth 96h)
Cc1ccccc1NC(=O)N1c2ccccc2CC1C (stereo unspecified)	none
CCOC(=O)c1c(-c2ccc(C)o2)csc1NC(=O)CSc1nncs1	Pf growth 48h 10µM
CCOC(=O)c1sc(=NC(=O)c2cc(OC)c(OC)c(OC)c2)n(C)c1C	NS1 inh inconclusive, Pf growth 96h inconclusive
Oc1ccc(-c2cnns2)c(O)c1	Pf growth 48h 10.4µM, Pf growth 96h 11.7µM
